In the library only some 19% were active in any assay of this set; here they are far more common.
HT1080 IDH1KD tx: kills HT-1080 cells with IDH1 knockdown; actives 2% (n = 360,000); HT-1080 IDH1 knockdown viability, ATP luminescence, 48 h; Potency, µM (series often up to 46.1 µM), for the others: at the top dose activity, negative = toxicity, actives largely listed as cytotoxic;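 note: 0% = DMSO wells and -100% = cell-free medium wells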
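Viability of IDH1-knockdown HT-1080 fibrosarcoma cells was assessed by CellTiter-Glo after 48 h at 37 °C with titrated compound; concentration-effect curves were classified by fit quality and response size.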
HT1080-NT tox: kills 2HG-producing HT-1080-NT fibrosarcoma cells. HT-1080-NT fibrosarcoma viability, CellTiter-Glo ATP luminescence, 48 h. Potency, µM (titrated, usually from 46.1 µM), for the others: at the top dose activity, negative = less viability, actives largely listed as cytotoxic. actives 1.6% (n = 360,000). AID 686970;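 note: NT is the 2HG producing partner of a matched IDH1 knockdown line; 0% = DMSO-treated cells and -100% = media-only wells without cells; nearly all actives have a fitted effect of over 55% in size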
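Toxicity toward the 2HG-producing NT line was scored as %Activity, normalised to DMSO and no-cell wells, from CellTiter-Glo luminescence after 48 hours' treatment.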
KB-3-1 tox: KB-3-1 parental cell cytotoxicity; actives 1.4% (n = 400,000); KB-3-1 viability, CellTiter-Glo ATP luminescence, 72 h; Potency, µM (highest dose often 46.1 µM), most hits filed as cytotoxic; note: nearly all actives have a fitted effect of over 60% in size
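Cells are dispensed, compounds pinned in, plates held at 37 °C for 72 h, then CellTiter-Glo is added and luminescence read after 10 minutes. Cell line: parental KB-3-1 in phenol-red-free DMEM, 10% FBS.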
TDP1 cell noCPT: qHTS for Inhibitors of human tyrosyl-DNA phosphodiesterase 1 (TDP1): qHTS in cells in absence of CPT; DT40 Tdp1-/- hTDP1 cells, no CPT, ATP luminescence, 48 h; Potency, µM (series often up to 46.2 µM), without a hit: top-dose activity change, negative = growth inhibition, actives largely listed as inhibitors; actives 15% (n = 420,000); AID 686978, 2013; note: nearly all actives have a fitted effect of over 55% in size
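Seeded 400 DT40-hTDP1 cells/well (vehicle DMSO, no 20 nM CPT); pinned compounds; ≥48 hr at 37 °C; CellTiter-Glo luminescence as viability measure.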
KB-V1 MDR tox: KB-V1 MDR subline cytotoxicity. KB-V1 MDR cells viability, CellTiter-Glo, 72 h. Potency, µM (series often up to 46.1 µM), most hits filed as cytotoxic. actives 3.4% (n = 400,000). AID 1347076; note: nearly all actives have a fitted effect of over 60% in size
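Cytotoxicity via CellTiter-Glo luminescence after 72 h compound exposure at 37 degrees C. Cells: drug-selected KB-V1 line, DMEM phenol-red free plus 10% FBS. Compounds tested at multiple concentrations; normalized data fitted to concentration-effect curves.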
TDP1 cell CPT: DT40-hTDP1 cell growth loss with CPT. Potency, µM (top dose mostly 46.2 µM), without a hit: at the top dose activity change, negative = growth inhibition, hits mostly inhibitors. actives 12% (n = 420,000). chicken DT40 Tdp1-/-;hTDP1 cells + 20 nM CPT, ATP luminescence, 48 h. AID 686979; note: nearly all actives have a fitted effect of over 55% in size
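Chicken DT40 Tdp1-/- cells complemented with human TDP1, 400 cells/well, exposed to compounds plus 20 nM camptothecin for at least 48 h at 37 C; viability read as ATP content by CellTiter-Glo luminescence.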
An asterisk follows results filed as active; i = inactive; ? = inconclusive; . = no result given. Calls come from the whole dose curve; as a rule, active = well fitted curve in the direction sought with a large enough effect; inconclusive = small, poorly fitted or top-dose-only effect, or another doubt; inactive = no such curve, though single readings can be large; an effect the other way counts as inactive or inconclusive. Unless noted, % is set by controls: 0 for no effect and ±100 for the full control effect; potency is the fitted concentration of half-maximal effect.

SMILES | HT1080 IDH1KD tx | HT1080-NT tox | KB-3-1 tox | TDP1 cell noCPT | KB-V1 MDR tox | TDP1 cell CPT
Cc1ccc(S(=O)(=O)Nc2ccc3c(c2)n(C)c(=O)n3C)cc1 | -25.1% | -10.1% | ? | ? | i | 10.3µM*
Cn1c(=O)c2c(SCCN3CCOCC3)nc(C3CCCC3)nc2n(C)c1=O | 6.4% | -5.0% | i | 20.6µM* | ? | 16.4µM*
Cc1cccc(-c2noc(CN(C(=O)c3ccc4c(c3)OCO4)C(C)C)n2)c1 | -4.6% | -6.0% | i | ? | i | 18.4µM*
CC(=Nc1ccccc1C(F)(F)F)c1ccncc1 | 10.9% | 17.5% | i | -3.9% | i | 1.4%
COCCN(C(=O)COC(=O)c1ccc2ccccc2c1)c1c(N)n(Cc2ccccc2)c(=O)[nH]c1=O | -0.7% | -0.4% | i | -26.0% | i | -21.1%
CCc1nnc(NC(=O)CSc2nccn2Cc2ccc(Cl)cc2)s1 | . | . | i | -28.7% | i | -27.0%
Cc1ccc(-n2nnnc2SCc2nc3sc(C)c(C)c3c(=O)[nH]2)cc1 | -0.1% | 9.8% | i | ? | 18.4µM* | ?
O=C(CNCc1ccccc1)Nc1ccc(Oc2ccccc2)cc1 | 6.51µM* | 7.31µM* | 5.17µM* | ? | i | 13.9%
C/C(CCc1oc2ccccc2c1-c1ccc(C)o1)=N/O | ? | -25.8% | i | 18.4µM* | i | ?
CCC/C(O)=C1\C(=O)CC(C)(C)CC1=Nc1ccc(OC)cc1OC | 7.31µM* | ? | ? | 2.06µM* | ? | 2.91µM*
CSc1ccccc1NC(=O)CN(C)Cc1c(O)ccc2ccccc12 | 1.4% | -2.4% | i | 23.1µM* | i | ?
CCc1nc(N2CCN(C(=O)c3ccco3)CC2)c2c3c(sc2n1)CCCC3 | -7.1% | -11.5% | ? | ? | ? | ?
C#Cc1ccc([C@H]2C=C(C(=O)N3CCN(Cc4ccccc4)CC3)O[C@@H](OCc3ccc(CO)cc3)C2)cc1 | -7.4% | ? | i | 18.4µM* | i | 16.4µM*
O=C(Nc1ccccc1)Nc1ccccc1C(=O)NCCCN1CCOCC1 | -0.3% | -1.5% | i | -20.3% | i | -3.6%
CCNc1nc(NC(C)C)nc(Oc2ccc(OCCOc3ccc(C)cc3)nn2)n1 | -39.9% | -2.1% | i | ? | ? | 20.6µM*
CCCN(Cc1cccs1)C(=O)Nc1cc(C)ccc1OC | . | . | i | 16.4µM* | i | ?
Cn1c(=O)c2nc(-c3ccccc3)oc2c2ccccc21 | 2.7% | -4.0% | i | 16.4µM* | ? | -24.2%
COc1ccccc1-c1csc2ncnc(Sc3nnnn3C)c12 | . | . | ? | . | i | .
Cc1ccc(C)c(N(CC(=O)N/N=C/c2ccc(-c3ccc([N+](=O)[O-])cc3)o2)S(=O)(=O)c2ccccc2)c1 | -3.6% | -2.6% | i | ? | i | ?
Fc1ccc(Nc2nc(NCc3ccco3)nc3nccnc23)cc1 | . | . | i | -28.8% | i | -25.0%
O=S(=O)(c1ccc(F)c(F)c1)N1CCCc2ccccc21 | -5.2% | 0.0% | i | ? | i | -21.2%
Cc1ccc(Cc2nnc(SCC(=O)Nc3ccccc3)n(N)c2=O)cc1 | 15.3% | -0.4% | i | -7.6% | i | -24.4%
O=C(O)c1nn(CC(=O)N2CCN(c3ncc(C(F)(F)F)cc3Cl)CC2)c(=O)c2ccccc12 | -26.8% | -13.0% | i | 16.4µM* | ? | -25.3%
O=C(c1cccnc1)N1CCC2CC1c1c(Cl)cccc12 (centres undefined) | 5.4% | 6.6% | i | -67.2% | i | 2.2%
NC(=O)c1ccsc1NC(=O)COC(=O)Cc1ccc(F)cc1 | -11.2% | -2.4% | i | ? | i | -14.1%
SMILES | HT1080 IDH1KD tx | HT1080-NT tox | KB-3-1 tox | TDP1 cell noCPT | KB-V1 MDR tox | TDP1 cell CPT
O=C(NCCCn1ccnc1)c1cc2nc(-c3ccc(Br)cc3)cc(C(F)(F)F)n2n1 | ? | 23.1µM* | i | ? | i | ?
O=C(COC(=O)C1CCC1)NCc1ccccc1 | 5.8% | 3.8% | i | -14.0% | i | 1.0%
CCOC(=O)C1=C(COC(=O)/C=C/c2ccc(OCC)c(OC)c2)NC(=O)NC1C (centres undefined) | -14.8% | -11.2% | i | ? | i | -5.0%
O=C(OCC12CC3CC(CC(C3)C1)C2)c1ccc(NCc2cc(O)ccc2O)cc1 | 20.6µM* | ? | ? | 0.731µM* | i | 1.46µM*
CC(C)CN(Cc1cc(=O)oc2cc(-c3ccccc3)c(O)cc12)CC(C)C | ? | 25.9µM* | ? | ? | i | ?
NC(=O)N/N=C/c1ccc2cccc(OCc3ccccc3)c2n1 | -29.9% | -24.8% | i | ? | i | 3.0%
O=C(NCC(=O)N1CCN(Cc2c(F)cccc2Cl)CC1)c1cccc(Cl)c1 | -25.6% | -22.0% | i | 16.4µM* | ? | 6.51µM*
COc1ccccc1CN1CCCC2(CCN(C(=O)c3cc(C(F)(F)F)cc(C(F)(F)F)c3)CC2)C1 | . | . | . | -15.8% | . | 6.3%
CCN(CC)S(=O)(=O)c1ccc(N2CCOCC2)c(NC(=O)C2=COCCO2)c1 | 8.6% | 5.3% | i | ? | i | ?
COc1ccc(NC(=O)C(=O)NCCCn2ccnc2)cc1 | 17.1% | 1.7% | i | -4.9% | i | 5.8%
COCCn1c(=O)c(-c2ccccc2)nc2cnc(N3CCNCC3)nc21 | . | . | . | -27.6% | . | 11.3%
O=C(Nc1nc2ccccc2n1CCN1CCCCC1)C1CCCCC1 | -8.8% | -10.4% | ? | ? | ? | ?
CCOc1cccc(-c2cnc3cccnn23)c1 | -12.7% | 3.2% | i | 10.3µM* | i | ?
Cc1cc(C)cc(OCC(=O)N(Cc2ccc(N(C)C)cc2)C2CCS(=O)(=O)C2)c1 (centres undefined) | -19.7% | -15.0% | i | -24.8% | i | 2.9%
COc1cc(-c2cc3nc(NCCN(C)C)ccn3n2)cc(OC)c1OC | -4.0% | -2.7% | i | -20.6% | i | -18.8%

High-throughput results from PubChem BioAssay.
